Values without a mark were called inactive. Records with an inconclusive call do not appear. Activity calls are given as the source filed them. Unless noted, calls come from the whole dose curve; as a rule, active = well fitted curve in the direction sought with a large enough effect in the repeat runs; inconclusive = weak or mixed curves; inactive = no such curve, though single readings can be large; an effect the other way counts as inactive or inconclusive.

These results are taken from PubChem BioAssay (Tox21).

Assay [1] can be described thus: qHTS assay to identify small molecule antagonists of the estrogen receptor alpha (ER-alpha) signaling pathway using the BG1 cell line in the presence of 0.1 nM 17-beta-estradiol - cell viability counter screen (AID 1259241). Note: nearly all actives have a fitted effect of over 40% in size. Note: potency is the fitted concentration of half-maximal effect. In outline: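 The cell line endogenously expresses full-length ER-alpha and carries four EREs driving luciferase. Cells are cultured 5 days hormone-free, treated 22 hr with compounds and 0.1 nM estradiol, then viability is read by fluorescence.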
Background: Quantitative high-throughput screening tests each substance at several concentrations.

Assay [2] is described as follows: qHTS assay to identify small molecule antagonists of the androgen receptor (AR) signaling pathway using the MDA cell line in the presence of 0.5 nM R1881 - cell viability counter screen (AID 1259242). Note: nearly all actives have a fitted effect of over 45% in size. Note: potency is the fitted concentration of half-maximal effect. In a few lines: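 Human breast carcinoma MDA-kb2 cells, cultured without CO2, receive compounds alongside 0.5 nM (final) R1881 agonist. After 16 hr at 37C, viability is taken as live-cell protease signal.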

Assay [3] addresses Androgen receptor (Homo sapiens) (UniProt P10275). The assay can be described thus: qHTS assay to identify small molecule antagonists of the androgen receptor (AR) signaling pathway using the MDA cell line in the presence of 0.5 nM R1881 (AID 1259243). Note: nearly all actives have a fitted effect of over 50% in size. Note: potency is the fitted concentration of half-maximal effect. In outline:
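Cells: MDA-kb2 (MMTV-luc). Stimulus: 0.5 nM R1881. Time: 16 hr, 37C, no CO2. Detection: ONE-Glo luminescence after 30 min at RT.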

The target of assay [4] is Estrogen receptor (Homo sapiens) (UniProt P03372). As to the kind of experiment: qHTS assay to identify small molecule antagonists of the estrogen receptor alpha (ER-alpha) signaling pathway using the BG1 cell line in the presence of 0.1 nM 17-beta-estradiol (AID 1259244). Note: nearly all actives have a fitted effect of over 50% in size. In a few lines: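 Seeding of stripped-serum-adapted VM7Luc4E2 cells, 24 h attachment, compound transfer, then 0.1 nM final 17beta-estradiol; after 22 h incubation, ONE-Glo reagent and luminescence reading.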

A short description of assay [5]: qHTS assay to identify small molecule HDAC inhibitors (AID 1259364).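 Note: wild-type HCT-116 cells with endogenous class I/II HDAC activity; top concentration of the series differs between compounds; nearly all actives have a fitted effect of over 45% in size.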 In outline:
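After a 2 hr compound incubation (37C, 5% CO2), HCT-116 cells seeded at 1,500/well the day before received HDAC-Glo reagent; signal read as luminescence after 30 min at room temperature.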

The nature of assay [6]: qHTS assay to identify small molecule HDAC inhibitors - cell viability counter screen (AID 1259365). Note: series mostly up to about 92 µM; nearly all actives have a fitted effect of over 50% in size. In outline: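 Viability readout: CellTiter-Glo luminescence. Wild-type HCT-116 cells, 2hr compound treatment following overnight attachment at 37 C.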
Assay [7] is described as follows: qHTS assay to identify small molecule agonists of the sonic hedgehog signaling (Shh) pathway - cell viability counter screen (AID 1259366). Note: nearly all actives have a fitted effect of over 50% in size. Note: potency is the fitted concentration of half-maximal effect. In outline:
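Viability measured fluorometrically (CellTiter-Fluor, 1hr, 37C) in 3T3 Gli1-Luc reporter cells after 23hr compound exposure within a 24hr incubation at 37C/5% CO2.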

A short description of assay [8]: qHTS assay to identify small molecule antagonists of the sonic hedgehog signaling (Shh) pathway - cell viability counter screen (AID 1259367). Note: nearly all actives have a fitted effect of over 55% in size. Note: potency is the fitted concentration of half-maximal effect. In outline: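 Tox21 library chemicals were tested on a Gli1-Luc NIH/3T3 clone (2,000 cells/well) stimulated by conditioned medium; viability was quantified as fluorescence from CellTiter-Fluor reagent added at 23 hr.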
Assay [9] is described as follows: qHTS assay to identify small molecule agonists of the sonic hedgehog signaling (Shh) pathway (AID 1259368; calls by dose curve;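 note: NIH/3T3-derived 3T3Gli1-Luc cells carrying a stable Gli1-driven firefly luciferase reporter; series mostly up to about 92 µM; nearly all actives have a fitted effect of over 15% in size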). In outline:
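Stable NIH/3T3 Gli1-Luc reporter clone; 24 hr cpd exposure after a 4 hr settling period; luminescence endpoint.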

Assay [10] is described as follows: qHTS assay to identify small molecule antagonists of the sonic hedgehog signaling (Shh) pathway (AID 1259369; calls by dose curve; note: nearly all actives have a fitted effect of over 45% in size; note: potency is the fitted concentration of half-maximal effect). In outline:
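Gli1 transcriptional reporter (firefly Luc) in NIH/3T3 background, conditioned-medium activated. 24hr exposure, luminescence endpoint.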

Assay [11] can be described thus: qHTS assay to identify small molecule agonists of the androgen receptor (AR) signaling pathway in the presence of an antagonist - cell viability counter screen (AID 1259379).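 For activity change, negative = cytotoxicity: MDA-kb2 human breast cancer cells carrying an MMTV luciferase reporter; series mostly up to about 92 µM.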 Note: nearly all actives have a fitted effect of over 25% in size. Note: potency is the fitted concentration of half-maximal effect. In outline: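 Counter screen for cell viability run in parallel with the AR agonist-mode luciferase assay. MDA-kb2 cells were co-treated with nilutamide (3.0uM final) and compounds, then incubated 16 hr at 37C, and CellTiter-Fluor fluorescence was measured.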

Assay [12] can be described thus: qHTS assay to identify small molecule agonists of the estrogen receptor beta (ER-beta) signaling pathway - cell viability counter screen (AID 1259380). Note: nearly all actives have a fitted effect of over 30% in size. Note: potency is the fitted concentration of half-maximal effect. In a few lines:
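In this qHTS counter screen, HEK293T cells carrying an ER-beta/UAS beta-lactamase reporter, grown in 2% charcoal-stripped FBS, received compound for 16 hr; ATP-based CellTiter-Glo luminescence was then read after 30 min at room temperature.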

The target of assay [13] is Androgen receptor (Homo sapiens) (UniProt P10275). As to the kind of experiment: qHTS assay to identify small molecule agonists of the androgen receptor (AR) signaling pathway in the presence of an antagonist (AID 1259381; calls by dose curve; note: nearly all actives have a fitted effect of over 15% in size). In outline:
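AR antagonist background: nilutamide 3.0uM final. Cell line: MDA-kb2, MMTV-driven luciferase, responsive to both AR and GR. Exposure 16hr, 37C, no CO2; ONE-Glo luminescence.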

Assay [14] in a line: qHTS assay to identify small molecule antagonists of the estrogen receptor beta (ER-beta) signaling pathway - cell viability counter screen (AID 1259382). For activity change, negative = cytotoxicity: series mostly up to about 92 µM. Note: nearly all actives have a fitted effect of over 55% in size. Note: potency is the fitted concentration of half-maximal effect. In outline: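 HEK293T ER-beta-UAS-bla, 2% charcoal-stripped FBS; compounds + 1nM E2 16 hr 37C; CellTiter-Glo luminescence, 30 min RT.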
Assay [15] deals with Estrogen receptor (Homo sapiens) (UniProt P03372). The assay can be described thus: qHTS assay to identify small molecule agonists of the estrogen receptor alpha (ER-alpha) signaling pathway in the presence of an antagonist (AID 1259383; calls by dose curve; note: top concentration of the series differs between compounds; nearly all actives have a fitted effect of over 15% in size). In a few lines:
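ER-alpha agonism measured under antagonist challenge: 10.0nM ICI-182,780 (final) plus compound, 15 concentrations, 22hr, VM7Luc4E2 ERE-luciferase cells. Read by luminescence.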

Assay [16] in a line: qHTS assay to identify small molecule agonists or antagonists of the thyroid stimulating hormone receptor (TSHR) signaling pathway - wild type cell line counter screen (AID 1259384; calls by dose curve). In a few lines: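 Wild-type Hek293 cells, 800/well, 18 h at 37C, then compound with Ro20-1724 for 30 min RT. cAMP by HTRF (cAMP-d2/anti-cAMP cryptate), 1 h RT, fluorescence read. 15 concentrations, triplicates.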

In assay [17] the target is Thyrotropin receptor (Homo sapiens) (UniProt P16473). As to the kind of experiment: qHTS assay to identify small molecule antagonists of the thyroid stimulating hormone receptor (TSHR) signaling pathway (AID 1259385; calls by dose curve; note: nearly all actives have a fitted effect of over 20% in size). In a few lines:
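TSHR-HEK293 cells (800/well) plated 18 h, then compounds with Ro20-1724 and TSH at 1.5 ng/mL final, 30 min at room temperature. cAMP quantified by HTRF (cAMP-d2/anti-cAMP-cryptate, 1 h); 15 concentrations in triplicate.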

In assay [18] the target is Estrogen receptor beta (Homo sapiens) (UniProt Q92731). The assay can be described thus: qHTS assay to identify small molecule agonists of the estrogen receptor beta (ER-beta) signaling pathway (AID 1259377; active = well fitted activation curve with a large enough effect in the signal ratio in the repeat runs, not every such curve was filed as active; the % refers to the signal ratio). In a few lines:
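A UAS-controlled beta-lactamase reporter in ER-beta-UAS-bla HEK293T cells reports receptor activation. Compounds act for 16 hr at 37C in 2% charcoal-stripped serum, and a FRET substrate is read by fluorescence after 2 hours.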

Assay [19] has the same target. The assay can be described thus: qHTS assay to identify small molecule antagonists of the estrogen receptor beta (ER-beta) signaling pathway (AID 1259378; active = well fitted inhibition curve with a large enough effect in the signal ratio in the repeat runs, not every such curve was filed as active; the % refers to the signal ratio). In a few lines: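 ER-beta-UAS-bla HEK293T cells in 2% charcoal-stripped FBS medium treated with compound plus 1nM final 17-beta-estradiol for 16 hr at 37C. Beta-lactamase reporter read by FRET substrate fluorescence after 2 hours at room temperature.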
% is set by controls: 0 for no effect and ±100 for the full control effect.

Chain of Androgen receptor (Homo sapiens) (P10275 whole entry, looked up): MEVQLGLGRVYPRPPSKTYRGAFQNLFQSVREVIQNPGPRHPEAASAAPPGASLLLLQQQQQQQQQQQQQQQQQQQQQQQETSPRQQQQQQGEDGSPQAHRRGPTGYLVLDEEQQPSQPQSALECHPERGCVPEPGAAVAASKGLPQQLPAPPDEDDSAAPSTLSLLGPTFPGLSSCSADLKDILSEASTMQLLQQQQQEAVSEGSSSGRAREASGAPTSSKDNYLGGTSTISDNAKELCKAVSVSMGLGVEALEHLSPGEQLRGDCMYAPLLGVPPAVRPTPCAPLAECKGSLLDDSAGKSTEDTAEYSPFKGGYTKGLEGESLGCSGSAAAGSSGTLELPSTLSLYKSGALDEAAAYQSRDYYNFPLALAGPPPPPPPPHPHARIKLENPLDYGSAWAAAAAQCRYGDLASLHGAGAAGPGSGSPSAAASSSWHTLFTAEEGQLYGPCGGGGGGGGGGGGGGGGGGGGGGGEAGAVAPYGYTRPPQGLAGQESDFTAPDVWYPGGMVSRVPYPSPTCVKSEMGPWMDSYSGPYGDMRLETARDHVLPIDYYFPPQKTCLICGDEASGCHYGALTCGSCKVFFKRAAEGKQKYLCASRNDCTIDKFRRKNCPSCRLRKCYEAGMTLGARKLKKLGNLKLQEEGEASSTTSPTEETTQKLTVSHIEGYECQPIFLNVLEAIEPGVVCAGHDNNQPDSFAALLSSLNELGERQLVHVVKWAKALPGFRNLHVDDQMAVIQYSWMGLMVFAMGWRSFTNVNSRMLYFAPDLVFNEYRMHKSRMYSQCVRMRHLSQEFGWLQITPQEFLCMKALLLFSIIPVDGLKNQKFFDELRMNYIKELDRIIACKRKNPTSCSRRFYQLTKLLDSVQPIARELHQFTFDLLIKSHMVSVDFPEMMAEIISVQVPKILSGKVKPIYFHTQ
Chain of Thyrotropin receptor (Homo sapiens) (P16473 whole entry, looked up): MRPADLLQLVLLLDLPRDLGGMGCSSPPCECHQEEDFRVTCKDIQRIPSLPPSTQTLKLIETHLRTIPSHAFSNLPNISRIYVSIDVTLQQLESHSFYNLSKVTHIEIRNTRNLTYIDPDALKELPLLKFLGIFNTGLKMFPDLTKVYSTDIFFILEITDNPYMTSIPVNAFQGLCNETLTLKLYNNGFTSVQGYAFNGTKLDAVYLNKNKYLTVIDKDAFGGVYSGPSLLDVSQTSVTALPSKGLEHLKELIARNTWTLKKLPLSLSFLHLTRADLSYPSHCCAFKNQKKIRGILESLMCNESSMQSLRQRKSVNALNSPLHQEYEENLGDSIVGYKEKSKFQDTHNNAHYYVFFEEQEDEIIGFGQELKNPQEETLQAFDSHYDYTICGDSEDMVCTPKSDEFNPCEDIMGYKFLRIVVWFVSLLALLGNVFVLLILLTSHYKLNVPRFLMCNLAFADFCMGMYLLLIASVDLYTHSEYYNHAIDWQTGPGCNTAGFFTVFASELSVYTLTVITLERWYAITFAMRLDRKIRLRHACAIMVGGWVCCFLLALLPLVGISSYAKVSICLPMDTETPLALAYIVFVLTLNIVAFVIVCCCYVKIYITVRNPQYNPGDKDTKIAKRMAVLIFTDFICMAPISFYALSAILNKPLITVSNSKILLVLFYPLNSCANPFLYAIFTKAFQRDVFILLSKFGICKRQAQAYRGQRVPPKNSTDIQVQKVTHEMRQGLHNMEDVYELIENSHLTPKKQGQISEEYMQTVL
Chain of Estrogen receptor (Homo sapiens) (P03372 whole entry, looked up): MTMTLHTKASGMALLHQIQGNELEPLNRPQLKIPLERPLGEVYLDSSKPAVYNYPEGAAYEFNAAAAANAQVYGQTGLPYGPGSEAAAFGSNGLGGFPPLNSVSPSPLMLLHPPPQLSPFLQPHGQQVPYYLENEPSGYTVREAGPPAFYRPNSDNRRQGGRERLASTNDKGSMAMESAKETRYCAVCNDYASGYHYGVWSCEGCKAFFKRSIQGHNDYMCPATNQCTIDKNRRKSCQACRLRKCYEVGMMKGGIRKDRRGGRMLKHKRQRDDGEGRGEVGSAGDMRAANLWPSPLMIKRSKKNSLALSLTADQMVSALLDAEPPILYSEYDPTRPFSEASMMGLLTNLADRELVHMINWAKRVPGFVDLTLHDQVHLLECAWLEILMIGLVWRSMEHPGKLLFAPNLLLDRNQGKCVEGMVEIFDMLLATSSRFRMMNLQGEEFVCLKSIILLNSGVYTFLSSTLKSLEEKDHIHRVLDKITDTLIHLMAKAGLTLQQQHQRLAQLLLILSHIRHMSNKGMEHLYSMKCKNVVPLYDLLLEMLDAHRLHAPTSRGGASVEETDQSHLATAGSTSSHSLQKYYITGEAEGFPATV
Chain of Estrogen receptor beta (Homo sapiens) (Q92731 whole entry, looked up): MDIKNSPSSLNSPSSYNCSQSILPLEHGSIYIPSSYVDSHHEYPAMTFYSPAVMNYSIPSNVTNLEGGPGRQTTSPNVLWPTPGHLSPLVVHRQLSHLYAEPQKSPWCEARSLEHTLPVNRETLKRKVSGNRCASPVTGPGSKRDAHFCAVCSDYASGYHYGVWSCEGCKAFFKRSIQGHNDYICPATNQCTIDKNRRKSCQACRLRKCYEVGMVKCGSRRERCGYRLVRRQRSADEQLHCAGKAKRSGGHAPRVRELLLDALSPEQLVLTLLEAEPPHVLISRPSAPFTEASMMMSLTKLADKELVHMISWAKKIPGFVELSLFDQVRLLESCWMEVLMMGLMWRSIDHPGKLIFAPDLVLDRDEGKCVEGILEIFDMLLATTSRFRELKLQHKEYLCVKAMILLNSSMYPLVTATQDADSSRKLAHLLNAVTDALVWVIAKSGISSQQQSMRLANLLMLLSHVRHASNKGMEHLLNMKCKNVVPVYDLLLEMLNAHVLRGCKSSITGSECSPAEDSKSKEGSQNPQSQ

In the case of `[Cl][Sn]([c]1ccccc1)([c]1ccccc1)[c]1ccccc1`, the Potency in assay [1] was 4110 nM (active); in [2] it was 1640 nM (active); in [3], 820 nM (active); in assay [7], 231 nM (active); in assay [8], 366 nM (active); in [10], 206 nM (active). Moreover, the Potency was 1160 nM (active) in [11], 820 nM (active) in assay [12] and 820 nM (active) in assay [14]. In addition, the activity change, negative = inhibition in [4] was -95.6% [at 19 µM]; in [5] it was -5.43% [at 19 µM]. Further, the activity change, negative = cytotoxicity in assay [6] is 26.2% [at 19 µM]. Also, the activity change in assay [9] is -11.2% [at 18.9 µM, active compounds read high]. In addition, the results for the activation in assay [13] and in assay [15] were -10.8% [at 19 µM] and -14.6% [at 19 µM], respectively. Besides, the cAMP activity change in assay [16] was 23.5% [at 18.9 µM].
Consider `CC(Cl)CN(C)C` (configuration not stated), for which the Potency entry in [1], in [2], in assay [3], in assay [4], in assay [5] and in assay [6] was “inactive” in each case. In addition, the Potency entry in assay [7], in assay [8], in [9], in [11], in assay [12] and in assay [13] was “inactive” each time. For the same compound, the Potency result in assay [14], in assay [15] and in assay [17] was “inactive” throughout. In addition, the compound was classed as inactive in assay [16].
For the compound `C[As+](C)(C)CC(=O)[O-]`, the Potency result in assay [1], in [2], in assay [3], in assay [4], in assay [5] and in assay [6] was “inactive” each time. In addition, the Potency entry in [7], in assay [9], in assay [10], in assay [18], in assay [19] and in assay [11] was “inactive” in each case. Besides, the Potency result in [12], in assay [13], in assay [14], in [15] and in [17] was “inactive” throughout. The outcome in assay [16] was inactive.
On to `Cc1ccc(CCl)cc1`, for which the Potency result in [1], in [2], in [3], in [4], in assay [5] and in [6] was “inactive” each time. The Potency entry in assay [7], in assay [8], in assay [9], in assay [18], in [19] and in assay [11] was “inactive” throughout. Moreover, the Potency entry in assay [12], in assay [13], in assay [14], in [15] and in [17] was “inactive” throughout. In [16], the result was inactive.
For `CN(CCCC(O)c1cccnc1)N=O` (configuration not stated), the Potency result in assay [1], in assay [2], in assay [3], in assay [4], in assay [5] and in assay [6] was “inactive” each time. Moreover, the Potency entry in [7], in [8], in [9], in assay [10], in assay [18] and in assay [19] was “inactive” each time. Besides, the Potency entry in assay [11], in [12], in assay [13], in assay [14] and in assay [15] was “inactive” throughout. The compound was called inactive in [16].
For the compound `Cc1ccc(C(=O)Cl)cc1`, the Potency result in [1], in [2], in assay [3], in [4], in assay [5] and in assay [6] was “inactive” throughout. The Potency result in assay [7], in assay [8], in [9], in [18], in [19] and in assay [11] was “inactive” throughout. The Potency entry in assay [12], in [13], in [14], in [15] and in assay [17] was “inactive” in each case. The compound was classed as inactive in [16].
With `BrCC(Br)c1ccccc1` (configuration not stated), the Potency entry in assay [1], in assay [2], in assay [3], in [4], in assay [5] and in assay [6] was “inactive” each time. In addition, the Potency result in assay [7], in assay [8], in [9], in assay [10], in assay [19] and in assay [11] was “inactive” each time. Moreover, the Potency result in [12], in assay [13], in assay [14], in [15] and in assay [17] was “inactive” each time. Also, in assay [16], the result was inactive.
